Results as given in PubChem BioAssay (Tox21).
“And” between values parts separate entries of the source, which are not always exact repeats. Identical values can stand only once. Inconclusive results are not listed. The source holds several records for some structures; these can differ, active in one and inactive in another. The source made the active and inactive calls. Calls follow the shape of the dose curve; as a rule, active = well fitted cell-killing curve with a large enough effect in the repeat runs; inconclusive = weak or mixed curves; inactive = no such curve, though single readings can be large or run the other way.

Assay: qHTS assay to identify small molecule agonists of the peroxisome proliferator-activated receptor delta (PPARd) signaling pathway - cell viability counter screen (AID 743211); also: nearly all actives have a fitted effect of over 55% in size
Settings: PPARd-bla HEK293H viability, CellTiter-Glo luminescence, 17 h; series mostly up to 62.6 µM
Excerpt: U.S. Tox21 Program National Center for Advancing Translational Sciences [NCATS] NIH Chemical Genomics Center [NCGC] U.S. Environmental Protection Agency [EPA] National Institutes of Environmental Health Sciences [NIEHS] National Toxicology Program [NTP] U.S. Food and Drug Administration [FDA] Tox21 Assay Overview: The peroxisome proliferator-activated receptors (PPARs) are lipid-activated transcription factors of the nuclear receptor superfamily with three distinct subtypes namely PPAR alpha, PPAR delta (PPARd) and PPAR gamma. All these subtypes heterodimerizes with Retinoid X receptor (RXR) and have different physiological functions. […] To identify the compounds that activate PPAR-delta signaling, GeneBLAzer PPAR delta UAS-bla HEK293H cell line (Invitrogen, Carlsbad, CA, USA) containing a beta-lactamase reporter gene under the control of an Upstream Activator Sequence (UAS) was used to screen the Tox21 compound library. The cytotoxicity of the Tox21 compound library against the PPARd-bla cell line was tested in parallel by measuring the cell viability using CellTiter-Glo assay (Promega, Madison, WI) in the same wells.
Tox21 Assay Protocol Summary: PPARd-bla cells were dispensed at 3000 cells/6uL/well in 1536-well black wall/clear bottom plates using a Multidrop Combi (Thermo Fisher Scientific, Waltham, MA) dispenser. After the assay plates were incubated at 37 C and 5% CO2 for 5 h, 23 nL of compounds dissolved in DMSO, positive controls or DMSO only was transferred to the assay plate by a Pintool station (Kalypsys, San Diego, CA). The assay plates were incubated at 37C for 17 h. After 1 uL of LiveBLAzerTM B/G FRET substrate was added using a Bioraptr Flying Reagent Dispenser (FRD) workstation (Beckman Coulter, Indianapolis, IN, USA), the plates were incubated at room temperature for 2 h, and fluorescence intensity was measured by an Envision plate reader (PerkinElmer, Shelton, CT). For cell viability readout that measures cytotoxicity, 3 ul/well of CellTiter-Glo reagent was added into the assay plates using a Bioraptr FRD. After 30 min incubation at room temperature, the luminescence intensity in the plates was measured using a ViewLux plate reader (PerkinElmer).
Potency is read from the fitted curve at half-maximal effect.

| Structure (SMILES) | Potency |
| --- | --- |
| CO[Si](CCCNc1ccccc1)(OC)OC | inactive |
| CN1CCC(Nc2ncc3ncnc(Nc4ccc(F)c(Cl)c4)c3n2)CC1 | 23.7 µM (active) |
| Oc1cccc2cc3cccc(O)c3c(O)c12 | inactive |
| O=[N+]([O-])c1cc([N+](=O)[O-])c2ccc(S(=O)(=O)O)cc2c1O | inactive |
| S=c1[nH]c2ccccc2s1 | inactive |
| O=C1c2c(O)ccc(Nc3ccc(CCO)cc3)c2C(=O)c2c([N+](=O)[O-])ccc(O)c21 | inactive |
| C[C@H]1[C@H]2CC[C@H]3[C@@H]4CC=C5C[C@@H](N(C)C)CC[C@]5(C)[C@H]4CC[C@]23CN1C | inactive |
| Clc1ccccc1C(c1ccccc1)(c1ccccc1)n1ccnc1 | 54.9 µM (active) |
| Clc1ccc2cc3ccccc3cc2c1 | inactive |
| Cc1cc(O)c2ccccc2c1O | 10.6 µM (active) |
| COc1cc(-c2ccc(N=C=O)c(OC)c2)ccc1N=C=O | inactive |
| Cc1cc(O)c(C(C)(C)C)cc1C(C)(C)C | 43.6 µM (active) |
| CCc1cc(Cc2cc(CC)cc(C(C)(C)C)c2O)c(O)c(C(C)(C)C)c1 | 7.76 µM (active) |
| C[C@H](CCC(=O)O)[C@H]1CC[C@H]2[C@@H]3CC[C@@H]4C[C@H](O)CC[C@]4(C)[C@H]3CC[C@]12C | inactive and 54.9 µM (active) |
| CCCC(C)c1ccccc1O (stereo not given) | inactive |
| CCN(Cc1cccnc1)C(=O)c1cccc(Cl)c1[C@]1(C)C(=O)N(Cc2ccc(OC)cc2OC)c2ccc(Cl)cc21 | 4.08 µM (active) |
| CCC1=C[C@@H]2CN(C1)Cc1c([nH]c3ccccc13)[C@@](C(=O)OC)(c1cc3c(cc1OC)N(C)[C@H]1[C@@](O)(C(=O)OC)[C@H](OC(C)=O)[C@]4(CC)C=CCN5CC[C@]31[C@@H]54)C2 | 29.8 µM (active) |
| COc1cccc(N)c1 | inactive |
| C1CCCC1 | inactive |
| O=c1[nH]sc2cc(Cl)ccc12 | 26.6 µM (active) |

| Structure (SMILES) | Potency |
| --- | --- |
| CSc1ccc2c(c1)C(N1CCN(C)CC1)Cc1ccccc1S2 (stereo not given) | 29.8 µM (active) |
| O=C(O)c1ccc(Cl)c(Cl)c1 | inactive |
| Cc1ccc(O)c(C(C)(C)C)c1 | 21.8 µM (active) and inactive |
| CCCCCCCC(=O)[O-].CCCCCCCC(=O)[O-].[Zn+2] | inactive |
| O=C1C=CC(=O)N1c1ccc(Cc2ccc(N3C(=O)C=CC3=O)cc2)cc1 | 38.9 µM (active) |
| CCCCCCCCn1sc(Cl)c(Cl)c1=O | 3.09 µM (active) |
| c1cc(C(c2ccc(OCC3CO3)cc2)c2ccc(OCC3CO3)cc2)ccc1OCC1CO1 (stereo not given) | 54.9 µM (active) |
| NC(=O)N1C(=O)C(C(=O)c2cc(Cl)cs2)c2cc(F)c(Cl)cc21 (stereo not given) | 17.4 µM (active) |
| NC(=O)C1(N2CCCCC2)CCN(CCCN2c3ccccc3CCc3ccc(Cl)cc32)CC1 | 11.9 µM (active) |
| O=C1c2ccccc2Cc2ccccc21 | inactive |
| CC[C@H]1O[C@]2(CC[C@@H]1C)C[C@@H]1C[C@@H](C/C=C(\C)C[C@@H](C)/C=C/C=C3\CO[C@@H]4[C@H](O)C(C)=C[C@@H](C(=O)O1)[C@]34O)O2 | 17.2 µM (active) |
| CCCCCCCCCCCCCCCCCC[N+](C)(C)C | 13.8 µM (active) |
| CCC(C)Nc1ccc(NC(C)CC)cc1 (stereo not given) | 12.5 µM (active) |
| Nc1c(Cl)cc(Cl)cc1Cl | inactive |
| O=C(Oc1ccccc1)c1ccccc1C(=O)Oc1ccccc1 | inactive |
| CCCCCCCCCCCCCCCC[N+](C)(C)CCN(Cc1ccc(OC)cc1)c1ncccn1 | 13.3 µM (active) |
| CCCCCCCCCCn1cc[n+](CCCCCCCCCC)c1C | 7.77 µM (active) |
| OCCN1CCN(CC/C=C2/c3ccccc3Sc3ccc(C(F)(F)F)cc32)CC1 | 26.6 µM (active) |
| C[n+]1cc2c3c(ccc2c2ccc4cc5c(cc4c21)OCO5)OCO3 | 1.46 µM (active) |
| CCCCCCCCCOC(=O)c1ccc(O)cc1 | 27.1 µM (active) |
